# Measured values published in PubChem BioAssay (NCATS).
# Inconclusive results are not listed. Unmarked numbers belong to inactive results. Active and inactive are the calls of the source. The call rests on the fitted dose curve; in most records, active means well fitted inhibition curve with a large enough effect; inconclusive means small, poorly fitted or top-dose-only effect; inactive means flat fitted curve, though single readings scatter.
# System: CP256
# Assay: qHTS profiling for inhibitors of Plasmodium falciparum proliferation (AID 504749); further: nearly all actives have a fitted effect of over 60% in size;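 on activity, negative = inhibition: 0% = DMSO vehicle and full inhibition = artemisinin control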
# Conditions: P. falciparum in erythrocytes, SYBR Green DNA, 72 h; series mostly up to 28.7 µM; activity, negative = inhibition: at the top concentration
# In short: (§1)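 Infected RBCs, 0.3% parasitemia/2.5% Hct final; cpd 72 h, 37 C, 5% CO2; lysis buffer with saponin/triton/SYBR Green I, o/n RT dark; FI 485/535; norm. to artemisinin (0.29 uM) and DMSO.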
# Potency means the concentration at half of the fitted maximal effect.
SMILES,"activity, negative = inhibition",Potency
Cc1ncc([N+](=O)[O-])n1CC(C)O (stereo unspecified),0.601%,
C[C@]12CCC(=O)C=C1CC[C@@H]1[C@H]2[C@@H](O)C[C@@]2(C)[C@H]1CC[C@]2(O)C(=O)CO,-3.71%,
Oc1ccc(OCc2ccccc2)cc1,-0.344% [at 12.8 µM],
CCCc1cc(=O)[nH]c(=S)[nH]1,4.32%,
O=C(O)c1cc(=O)c2c(OCC(O)COc3cccc4oc(C(=O)O)cc(=O)c34)cccc2o1,10.8%,
CC1(C)CCC(C)(C)c2cc(NC(=O)c3ccc(C(=O)O)cc3)ccc21,-0.141%,
CN(C)C(=O)COC(=O)Cc1ccc(OC(=O)c2ccc(N=C(N)N)cc2)cc1,-14.4%,
C=C(c1ccc(C(=O)O)cc1)c1cc2c(cc1C)C(C)(C)CCC2(C)C,8.27%,
CS(=O)(=O)OCCCCOS(C)(=O)=O,8.69%,
O=C(O)c1cccc(-c2noc(-c3ccccc3F)n2)c1,8.27%,
CC(C)(S)[C@@H](N)C(=O)O,0.659%,
Cc1c(OCC(F)(F)F)ccnc1CS(=O)c1nc2ccccc2[nH]1 (stereo unspecified),-13%,
O=P(O)(O)C(O)(Cn1ccnc1)P(=O)(O)O,1.15%,
O=C(O)CCNC(=O)c1ccc(N=Nc2ccc(O)c(C(=O)O)c2)cc1,-1.69%,
CC(S)C(=O)NCC(=O)O (stereo unspecified),5.36%,
CCC(C)(Oc1ccc(C2(c3ccc(OC(C)(CC)C(=O)O)cc3)CCCCC2)cc1)C(=O)O (stereo unspecified),9.2%,
CC1(C)NC(=O)N(c2ccc([N+](=O)[O-])c(C(F)(F)F)c2)C1=O,3.65%,
CNC[C@H](O)c1ccc(O)c(O)c1,-18.1%,
C[C@H](Cn1cnc2c(N)ncnc21)OCP(=O)(O)O,4.69%,
CCCCN(CCCC)CCC(O)c1cc2c(Cl)cc(Cl)cc2c2cc(C(F)(F)F)ccc12 (stereo unspecified),,141 nM (active)
Cc1cc(=O)c2c(O)c3c(O)cc(=O)c4c3c3c(cc(O)c1c23)C(C)(C)C=4O,,1580 nM (active)
Cc1cc2cc3c(C)cc(=O)oc3c(C)c2o1,5.94% [at 12.8 µM],
Nc1cccc2c1CN(C1CCC(=O)NC1=O)C2=O (stereo unspecified),6.14%,
Nc1ccn([C@@H]2O[C@H](CO)[C@@H](O)C2O)c(=O)n1 (stereo partly specified),2.8%,
COc1cc2c(cc1OC)C1CC(=O)C(CC(C)C)CN1CC2 (stereo unspecified),8.66%,
Nc1nc(Cl)nc2c1ncn2[C@H]1C[C@H](O)[C@@H](CO)O1,3.04%,
CCOC(=O)c1c(C)n(C)c2ccc(O)cc12,11.8%,

# System: CP260
# Assay: as above
# Conditions: P. falciparum in erythrocytes, SYBR Green DNA, 72 h; series mostly up to 28.7 µM; activity, negative = inhibition: at the top concentration
# In short: as §1
SMILES,"activity, negative = inhibition",Potency
C[C@]12CCC(=O)C=C1CC[C@@H]1[C@H]2[C@@H](O)C[C@@]2(C)[C@H]1CC[C@]2(O)C(=O)CO,5.45%,
Oc1ccc(OCc2ccccc2)cc1,-22.4% [at 12.8 µM],
CCCc1cc(=O)[nH]c(=S)[nH]1,6.59%,
O=C(O)c1cc(=O)c2c(OCC(O)COc3cccc4oc(C(=O)O)cc(=O)c34)cccc2o1,-10.5%,
CC1(C)CCC(C)(C)c2cc(NC(=O)c3ccc(C(=O)O)cc3)ccc21,0.968%,
CN(C)C(=O)COC(=O)Cc1ccc(OC(=O)c2ccc(N=C(N)N)cc2)cc1,0.331%,
CS(=O)(=O)OCCCCOS(C)(=O)=O,3.41%,
O=C(O)c1cccc(-c2noc(-c3ccccc3F)n2)c1,3.86%,
O=C(CS(=O)Cc1ccco1)NCC=CCOc1cc(CN2CCCCC2)ccn1 (stereo unspecified),6.45%,
CC(C)(S)[C@@H](N)C(=O)O,7.54%,
Cc1c(OCC(F)(F)F)ccnc1CS(=O)c1nc2ccccc2[nH]1 (stereo unspecified),-7.9%,
O=P(O)(O)C(O)(Cn1ccnc1)P(=O)(O)O,4.7%,
O=C(O)CCNC(=O)c1ccc(N=Nc2ccc(O)c(C(=O)O)c2)cc1,-3.42%,
CC(S)C(=O)NCC(=O)O (stereo unspecified),2.22%,
CC1(C)NC(=O)N(c2ccc([N+](=O)[O-])c(C(F)(F)F)c2)C1=O,-1.91%,
CNC[C@H](O)c1ccc(O)c(O)c1,1.35%,
CCCCN(CCCC)CCC(O)c1cc2c(Cl)cc(Cl)cc2c2cc(C(F)(F)F)ccc12 (stereo unspecified),,6.3 nM (active)
Cc1cc(=O)c2c(O)c3c(O)cc(=O)c4c3c3c(cc(O)c1c23)C(C)(C)C=4O,,1580 nM (active)
Cc1cc2cc3c(C)cc(=O)oc3c(C)c2o1,7.56% [at 12.8 µM],
Nc1cccc2c1CN(C1CCC(=O)NC1=O)C2=O (stereo unspecified),9.35%,
Nc1ccn([C@@H]2O[C@H](CO)[C@@H](O)C2O)c(=O)n1 (stereo partly specified),4.05%,
COc1cc2c(cc1OC)C1CC(=O)C(CC(C)C)CN1CC2 (stereo unspecified),2.96%,
Nc1nc(Cl)nc2c1ncn2[C@H]1C[C@H](O)[C@@H](CO)O1,6.47%,
CCOC(=O)c1c(C)n(C)c2ccc(O)cc12,-24.2%,

# System: CP262
# Assay: as above
# Conditions: P. falciparum in erythrocytes, SYBR Green DNA, 72 h; series mostly up to 28.7 µM; activity, negative = inhibition: at the top concentration
# In short: as §1
SMILES,"activity, negative = inhibition",Potency
Cc1ncc([N+](=O)[O-])n1CC(C)O (stereo unspecified),0.32%,
C[C@]12CCC(=O)C=C1CC[C@@H]1[C@H]2[C@@H](O)C[C@@]2(C)[C@H]1CC[C@]2(O)C(=O)CO,0.81%,
CCCc1cc(=O)[nH]c(=S)[nH]1,0%,
O=C(O)c1cc(=O)c2c(OCC(O)COc3cccc4oc(C(=O)O)cc(=O)c34)cccc2o1,3.32%,
CC1(C)CCC(C)(C)c2cc(NC(=O)c3ccc(C(=O)O)cc3)ccc21,4.18%,
CN(C)C(=O)COC(=O)Cc1ccc(OC(=O)c2ccc(N=C(N)N)cc2)cc1,-15.1%,
C=C(c1ccc(C(=O)O)cc1)c1cc2c(cc1C)C(C)(C)CCC2(C)C,10.8%,
CS(=O)(=O)OCCCCOS(C)(=O)=O,0.0125%,
O=C(O)c1cccc(-c2noc(-c3ccccc3F)n2)c1,1.44%,
O=C(CS(=O)Cc1ccco1)NCC=CCOc1cc(CN2CCCCC2)ccn1 (stereo unspecified),1.37%,
CC(C)(S)[C@@H](N)C(=O)O,7.13%,
Cc1c(OCC(F)(F)F)ccnc1CS(=O)c1nc2ccccc2[nH]1 (stereo unspecified),-10.8%,
O=P(O)(O)C(O)(Cn1ccnc1)P(=O)(O)O,5.39%,
O=C(O)CCNC(=O)c1ccc(N=Nc2ccc(O)c(C(=O)O)c2)cc1,0%,
CC(S)C(=O)NCC(=O)O (stereo unspecified),2.31%,
CCC(C)(Oc1ccc(C2(c3ccc(OC(C)(CC)C(=O)O)cc3)CCCCC2)cc1)C(=O)O (stereo unspecified),-3.39%,
CC1(C)NC(=O)N(c2ccc([N+](=O)[O-])c(C(F)(F)F)c2)C1=O,0%,
CNC[C@H](O)c1ccc(O)c(O)c1,9.63%,
C[C@H](Cn1cnc2c(N)ncnc21)OCP(=O)(O)O,1.18%,
CCCCN(CCCC)CCC(O)c1cc2c(Cl)cc(Cl)cc2c2cc(C(F)(F)F)ccc12 (stereo unspecified),,18.1 nM (active)
Cc1cc2cc3c(C)cc(=O)oc3c(C)c2o1,1.33% [at 12.8 µM],
Nc1cccc2c1CN(C1CCC(=O)NC1=O)C2=O (stereo unspecified),5.39%,
Nc1ccn([C@@H]2O[C@H](CO)[C@@H](O)C2O)c(=O)n1 (stereo partly specified),-2.58%,
COc1cc2c(cc1OC)C1CC(=O)C(CC(C)C)CN1CC2 (stereo unspecified),1.29%,
CCOC(=O)c1c(C)n(C)c2ccc(O)cc12,1.96%,
